Data published in PubChem BioAssay (NCATS).
Records with an inconclusive call do not appear. Where a call stands in place of a potency, no number is given. Activity calls are given as the source filed them. Calls come from the whole dose curve; as a rule, active = well fitted inhibition curve with a large enough effect; inconclusive = small, poorly fitted or top-dose-only effect; inactive = flat fitted curve, though single readings scatter.

experiment: qHTS for Inhibitors of Plasmodium falciparum (7G8) proliferation (AID 504316); note: nearly all actives have a fitted effect of over 65% in size; settings: P. falciparum 7G8 in erythrocytes, SYBR Green DNA, 72 h; series mostly up to 6.7 µM
From the text: Plasmodium falciparum is a virulent malarial parasite that kills 1-2 million people worldwide each year. Malaria not only inflicts tremendous suffering and morbidity on the human population, but has dramatically influenced the course of civilization with profound sociological and economic implications (Shah, S. 2010). Transmitted by mosquitoes, the sporozoite form of the parasite enters the blood stream to infect hepatocytes, where they become merozoites that infect red blood cells (erythrocytes). Within erythrocytes, merozoites begin a […] cycle of growth and division, after which the parasite is released to infect new red blood cells. Gametocytes, which form within erythrocytes as well, circulate in the bloodstream and are ingested by the mosquito, thereby completing the life cycle (see CDC website). To profile malarial lines for differential chemical responses and to identify inhibitors of malarial growth, an assay that measures P. falciparum growth and replication within erythrocytes was employed. This assay uses a DNA binding fluorescent dye (SYBR Green) to detect parasite DNA following cell lysis. Because mature erythrocytes lack DNA, only Plasmodium-derived DNA is detected. The P. falciparum line cp250, derived from a malarial isolate from Cambodia, (Mu, J., et al. 2010) was added to the panel of lines, Dd2, HB3, 7G8 and GB4 in this study. Laboratory of Assay Development and Screening Technology [ADST] and NIH Chemical Genomics Center [NCGC] Boston University, Chemistry Department, Center for Chemical Methodology and Library Development [CMLD-BU] NIH National Institute of Allergy and Infectious Diseases [NIAID]
ADST Assay Protocol Summary: The 1536-well SYBR Green viability assay was based on the method of Bennett et al (2004) and described previously in 1536-well format (Yuan J., et al. 2009). For screening 3 ul culture medium was dispensed into 1536 well black clear bottom plates (Aurora Biotechnologies) using a Multidrop Combi (Thermo Fisher Scientific Inc.), 23 nL compounds in DMSO were added by a pin transfer (Cleveland, P.H. and Koutz, P.J, 2005) using a pin tool-based delivery system (Kalypsys), and 5 ul of erythrocytes infected with P. falciparum one of five lines (cp250, Dd2, HB3, 7G8 or GB4, 0.3% parasitemia, 2.5% hematocrit final concentration) were added. The plates were incubated at 37C in a humidified incubator in 5% CO2 for 72 h, and 2 ul lysis buffer (20 mM Tris HCl, 10 mM EDTA, 0.16% saponin, 1.6% triton X, 10X SYBR Green I (supplied as 10,000X final concentration by Invitrogen) was added to each well. The plates were mixed for 25 sec with gentle shaking and incubated overnight at room temperature in the dark. The following morning, fluorescence intensity at 485(14) nm excitation and 535(25) nm emission wavelengths was measured on an EnVision (Perkin Elmer) plate reader. Plate reads were normalized relative to the control inhibitor (0.29 uM artemisinin) and vehicle (DMSO) wells present on each plate and then corrected by an algorithm using vehicle-only control plates at the beginning and end of the compound plate stack. References Shah, S. (2010). The Fever: how malaria has ruled humankind for 500,000 years. New York, Sarah Crichton Books. CDC web site, http://www.cdc.gov/malaria/about/biology/index.html Mu, J., Myers, R.A., Jiang, H., Liu, S., Ricklefs, S., Waisberg, M., Chotivanich, K., Wilairatana, P., Krudsood, S., White, N.J., et Plasmodium falciparum genome-wide scans for positive selection, recombination hot spots and resistance to antimalarial drugs Nature Genetics 2010, 42, pp 268-271 Bennett TN, Paguio, M., Gligorijevic, B., Seudieu, C., Kosar, A. D., Davidson, E., and Roepe, P. D. Novel, rapid, and inexpensive cell-based quantification of antimalarial drug efficacy Antimicrobial Agents Chemother. 2004, 48(5): pp 1807-10 Yuan J, Johnson RL, Huang RL, Wichterman J, Jiang HY, Hayton K, Fidock DA, Wellems TE, Inglese J, Austin CP, Su XZ. […]
Potency is the fitted concentration of half-maximal effect.

Compound | Potency
CC(C)CON=C1C[C@@H](O)[C@@H](O)[C@@H]2[C@H]3C(=O)N(c4ccc(F)cc4F)C(=O)[C@@H]3CC[C@@H]12 | inactive
COC[C@H]1O[C@H](c2ccccc2)C=C[C@H]1OCC=C(C)C | inactive
CC1(OC(=O)C2CCCC2)C(=O)C=C2C=C(c3ccsc3)N(CCc3ccccn3)C=C2C1=O (stereo not given) | inactive
CCCCn1c(C)cc2c(c1=O)[C@H]1O[C@](CCCCN3C(=O)c4ccccc4C3=O)(Cc3ccccc31)O2 | 1690 nM (active)
COC1=C[C@H](C(=O)NCCNC(C)=O)[C@@]2(C)Cc3ccccc3[C@@H]2CC1=O | inactive
COC(=O)CC=C1c2ccccc2OC[C@@H](OC)[C@H]1C | inactive
COC(=O)C1=C2C=C(C)CC(C)N2C(=O)NC1c1ccccc1 (stereo not given) | inactive
COC(=O)C1=C(C)N(Cc2ccccc2)C(=NCC2CC2)NC1c1ccc(Br)cc1 (stereo not given) | inactive
COC(=O)C1=C(C)N(Cc2ccccc2)C(=NCc2ccc3c(c2)OCO3)NC1CCc1ccccc1 (stereo not given) | inactive
COc1ccc2c(c1)O[C@@H](c1ccc3c(c1)OCO3)[C@H](OC(=O)Nc1cc(OC)c(OC)c(OC)c1)C2=O | 1690 nM (active)
COc1ccc(O[C@H]2C=C[C@@H](c3ccccc3)O[C@H]2COC(=O)CCC(C)=NO[C@@H]2O[C@H](COC(C)=O)[C@@H](OC(C)=O)[C@H](OC(C)=O)[C@@H]2OC(C)=O)cc1 | inactive
COc1ccc(COC(=O)NN=C2C[C@@H](O)[C@@H](O)[C@@H]3[C@H]4C(=O)N(C[C@@H]5CCCO5)C(=O)[C@@H]4CC[C@@H]23)cc1 | inactive
CC(C)=CCCC(C)=CCON=C1C[C@@H](O)[C@@H](O)[C@@H]2[C@H]3C(=O)N(c4cccc(Oc5ccccc5)c4)C(=O)[C@@H]3CC[C@H]12 | inactive
COC(=O)c1ccccc1C[C@]1(C(=O)OC)C=C[C@H](C)[C@@H](c2ccccc2)N1C(=O)C(F)(F)F | inactive
CCOC(=O)N1C2=NC(C(=O)OC)=C(C(=O)OC)[C@@H]3N(C)c4ccccc4[C@]23C[C@H]1C(=O)OC | inactive
CCN1C(=NCCCCO)NC(c2cccc(C(F)(F)F)c2)C(C(=O)OC)=C1C (stereo not given) | inactive
C[C@H]1CC[C@H]2C(=O)NC[C@H](O)CN2[C@H]1c1ccc(Br)cc1 | inactive
COC(=O)NCC=Cc1nc(CCCO)co1 | inactive
CC=COC(=O)N[C@@H](c1ccccc1)[C@]1(C(=O)OCC)CCCC1=O | inactive
COC(=O)N[C@H](CC(C)=O)c1ccc2c(c1)OCO2 | inactive

Compound | Potency
C[C@@H]1C[C@](C)(C(=O)c2ccco2)C=C1c1ccco1 | inactive
O=c1oc2ccccc2c2c1[C@H]1O[C@](c3ccsc3)(Cc3c1ccc1ccccc31)O2 | inactive
CCOC(=O)C1=CN(CCC=C(C)C)C(=O)NC1c1ccccc1 (stereo not given) | inactive
CCCCCCCc1cc2c(cn1)C(=O)C(C)(OC(C)=O)C(O)=C2Cl (stereo not given) | 953 nM (active)
C=C1CN2C(=NC(c3ccccc3)C(C(=O)OC)=C2C)O1 (stereo not given) | inactive
COC(=O)CCC(=O)OC1(C)C(=O)C=C2C=C(C3CC3)N(CCc3c[nH]c4ccccc34)C=C2C1=O (stereo not given) | inactive
C=CCOC(=O)N[C@@H](c1cccc(OC)c1)[C@@H](C)C=CCC(=O)O | inactive
CC(C)=CCCC(C)=CCON=C1C[C@@H](O)[C@@H](O)[C@@H]2[C@H]3C(=O)N(Cc4ccc5c(c4)OCO5)C(=O)[C@@H]3CC[C@@H]12 | inactive
COCC(=O)C(C(=O)OC)[C@H](CCc1ccccc1)NC(=O)OC (stereo not given in full) | inactive
C[C@H](ON=C1[C@H]2CCn3c(=O)n(-c4ccccc4)c(=O)n3[C@@H]2[C@H](O)[C@@H]2O[C@H]12)c1cn([C@H](CO)Cc2ccccc2)nn1 | inactive
C=CCOC(=O)N[C@H](c1ccccc1)C(C(C)=O)C(C)=O | inactive
C=CC[C@@](C(C)=O)(C(=O)OC)[C@@H](NC(=O)OC)c1ccccc1 | inactive
O=S(=O)(CCc1ccccc1)c1ccccc1 | inactive
COC(=O)c1c(C(=O)OC)c2c3ccccc3cc(-c3ccccc3)n2c1C(=O)OC | inactive
CC(=O)OC[C@H]1O[C@@H](ON=C(C)CCN2CCCCc3nc(C)c(C)cc32)[C@H](OC(C)=O)[C@@H](OC(C)=O)[C@H]1OC(C)=O | inactive
COc1ccc([C@]23Cc4ccccc4[C@H](O2)C2=C(O3)C(=O)c3ccccc3C2=O)cc1 | 1690 nM (active)
CC(=O)OC[C@H]1O[C@H](C#CC(C)(C)C)C=C[C@H]1OC(C)=O | inactive
CCOC(=O)CN1C(=O)NC(c2cccs2)C(C(=O)OC)=C1C (stereo not given) | inactive
COC(=O)CC=C[C@@H](C)[C@@H](C=NOC[C@@H](O)COCc1ccco1)OC | inactive
N#Cc1ccc2c(c1)C[C@]1(c3ccsc3)OC3=C(C(=O)OC4(CCCCC4)C3)[C@H]2O1 | inactive
